Assay outcomes as filed in PubChem BioAssay.
HTT-AS promoter: Primary qHTS for Identification of Small Molecule Activators of Huntingtin-Antisense Promoter Activity; Potency, µM (doses to about 57.5 µM), without a hit: at the highest dose activity change, positive = activation, most hits filed as activators; HEK293 HTT-AS promoter firefly luciferase reporter, 24 h; response scale: percent change from vehicle, -100% = no light; actives 0.24% (n = 48,000); also: potency is read from the fitted curve at half-maximal effect; nearly all actives have a fitted effect of over 55% in size
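HEK293 Fluc reporter, 2,500 cells/well, 24 h pre-culture; cpds up to 57.5 uM final, 24 h 37 degrees C; Dual-Glo, 10 min RT; normalized vehicle = 0%, zero RLU = -100%.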
HTT promoter inh: Primary qHTS for Identification of Small Molecule Inhibitors of Huntingtin Promoter Activity | actives 0.93% (n = 48,000) | Potency, µM (top dose mostly 57.5 µM), for inactives: at the highest dose activity change, negative = inhibition, actives largely listed as inhibitors | HEK293 HTT promoter firefly luciferase reporter, 24 h; also: potency is read from the fitted curve at half-maximal effect; nearly all actives have a fitted effect of over 50% in size
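Luminescence was read after Dual-Glo reagent and a 10 min room-temperature incubation. Values were normalized to vehicle (0% activity) and zero RLU (-100% activity). Reporter HEK293 cells had been exposed to compounds (up to 57.5 uM final) for 24 h.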
DRV1 agonist: qHTS for Agonists of Human Resolvin D1 Receptor DRV1 | actives 2.5% (n = 48,000) | CHO-K1 GPR32 beta-arrestin PathHunter luminescence, 90 min; zero percent set by DMSO-only wells | activation, % at 76.9 µM | Probable G-protein coupled receptor 32 (Homo sapiens), O75388;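 active = activation of at least 60% and not above a set upper limit, about 1 call in 100 departs from these limits; inconclusive = activation of 40% to 60%, or above that upper limit; inactive = activation under 40%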; also: 0% is about no effect
Target sequence (O75388 whole entry, looked up): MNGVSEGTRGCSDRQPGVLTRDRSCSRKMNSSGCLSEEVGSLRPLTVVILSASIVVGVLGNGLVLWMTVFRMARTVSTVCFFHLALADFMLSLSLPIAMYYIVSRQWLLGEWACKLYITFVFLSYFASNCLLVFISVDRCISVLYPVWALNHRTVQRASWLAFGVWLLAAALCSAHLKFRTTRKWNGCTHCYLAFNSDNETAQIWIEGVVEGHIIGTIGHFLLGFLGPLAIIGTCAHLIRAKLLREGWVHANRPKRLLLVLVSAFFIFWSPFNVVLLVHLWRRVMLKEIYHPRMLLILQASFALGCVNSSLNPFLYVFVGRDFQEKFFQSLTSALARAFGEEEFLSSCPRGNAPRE
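Engineered CHO-K1 line co-expressing GPR32-ProLink and EA-beta-arrestin. Compound treatment lasted 90 min at 37 °C. Luminescence was recorded after 1 h with substrate at ambient temperature, relative to DMSO basal wells.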
Active calls of the source: *; ? = inconclusive; . = no result shown; [ ] = remark or other dose. Most compounds without a hit are left out; they make up all but 3.7% or so of the library. Unless noted, calls follow the shape of the dose curve; as a rule, active = well fitted curve in the direction sought with a large enough effect; inconclusive = small, poorly fitted or top-dose-only effect, or another doubt; inactive = no such curve, though single readings can be large; an effect the other way counts as inactive or inconclusive.

SMILES	HTT-AS promoter	HTT promoter inh	DRV1 agonist
Cc1onc(-c2ccc(Br)cc2)c1C(=O)Nc1ccc(Br)cc1F	12%	14%	-20
O=C(OCC1(COC(=O)c2cccnc2)CCCC(COC(=O)c2cccnc2)(COC(=O)c2cccnc2)C1O)c1cccnc1	-4%	9%	9
Cc1cc(C)c2c(=O)cc(CSc3n[nH]c(C)n3)[nH]c2c1	-8%	6%	7
COc1cccc2cc(-c3nnc(Nc4ccccc4C)s3)c(=O)oc12	?	68%	-6
CN(C)CC(C)(C)CNc1nn2c(-c3ccccc3)nnc2cc1C1CCC1	-27%	-22%	.
Cc1cc(C)c(S(=O)(=O)Nc2ccc(-c3ccc(N4CCCCC4)nn3)cc2)c(C)c1	.	.	14
CC(C)CC(=O)Nc1cccc(-c2cn3cccnc3n2)c1	16µM*	78%	45
CCc1ccc(S(=O)(=O)Nc2ccc3c(c2)sc(=O)n3C)cc1	-15%	?	0
CC(C)C(=O)Nc1cccc(C(F)(F)F)c1	0%	-3%	61*
CC(CC1c2ccccc2CCc2ccccc21)CN(C)C (configuration not stated)	-11%	-8%	-13
CCN(CCCNC(=O)c1cc2cc3ccc(OC)cc3nc2s1)c1cccc(C)c1	2%	-4%	?
Cc1ccc(C)c(Nc2nn3c(=O)c4ccc(C(=O)NCCC5=CCCCC5)cc4nc3s2)c1	-21%	-10%	48
CCOc1ccc(CN2CCN(Cc3ccc4c(c3)c3ccccc3n4CC)CC2)cc1	-58%	32µM*	-9
CCn1c(=O)cc(OCC(=O)NCc2ccccc2Cl)c2ccccc21	-17%	0%	71*
COc1ccc(CNC(=O)Cn2c(=O)oc3cc(S(=O)(=O)N4CCCCCC4)ccc32)cc1	-25%	?	61*
CCCOc1ccc2c(c1)CC[C@@H]1[C@@H]2CC[C@]2(C)C(OC)CC[C@@H]12 (some centres not stated)	0%	4%	45
Cc1ccc(-c2nc3scc(CCNS(=O)(=O)c4ccc(C)c(C)c4)n3n2)cc1	-20%	-28%	7
CCN(CC)S(=O)(=O)c1nnc(NC(=O)c2ccc(C(C)C)cc2)s1	-25%	?	75*
Cc1ccc(C)c(NC(=O)C(=O)NCCc2csc3nc(-c4ccccc4C)nn23)c1	-47%	?	-12
Cc1ccc(C2=CC(c3ccc(Cl)cc3)n3nc(-c4ccc(C)cc4)nc3N2)cc1 (configuration not stated)	-33%	?	-16
Cc1cccc(N2CCN(S(=O)(=O)c3cc(C(=O)Nc4ccc(Oc5ccccc5)cc4)ccc3F)CC2C)c1 (configuration not stated)	-46%	1µM*	-6
CCOc1ccc(C(=O)NCCc2csc(-c3cccc(C)c3)n2)cc1	-9%	-9%	-9
COc1cccc(CNc2ncnc3onc(C)c23)c1	-58%	?	33
CC(=O)NCCc1nc2ccccc2n1CCCCOc1ccc(Cl)cc1	-25%	-27%	76*
Cc1ccc(/C=C/c2nc3ccccc3n2S(=O)(=O)c2cccc(Cl)c2)cc1	31%	18%	40
SMILES	HTT-AS promoter	HTT promoter inh	DRV1 agonist
COc1cccc(-n2c(SCc3ccccc3C)nc3c([nH]c4ccccc43)c2=O)c1	-23%	?	-15
Cc1ccc(-c2nc(-c3cc4cccc(OCc5cccc(F)c5)c4oc3=O)no2)cc1	-8%	-11%	82*
CCCNC(=O)c1c(NC(=O)c2ccccc2)sc2c1CCC(C(C)(C)C)C2 (configuration not stated)	-12%	-7%	9
COc1ccccc1Nc1cc(C)nc2nc(-c3ccccc3)nn12	-10%	-13%	-11
Oc1ccc(-c2ccc(-c3cc(Nc4cccc(CNC5CC5)c4)n[nH]3)cc2)c(O)c1	-19%	?	.
Cc1ccc(-c2ccccc2C#N)cc1	3%	5%	-44
Cc1ccc(CN2C(=O)C(O)(c3c(C)[nH]c4ccccc34)c3ccccc32)cc1 (configuration not stated)	-20%	-15%	70*
CCCCc1ccc(NS(=O)(=O)c2ccc(C)c(C(=O)N3CCN(c4cccc(C)c4C)CC3)c2)cc1	-20%	-6%	.
COC(=O)c1c(C)oc2ccc(N(C(=O)c3ccncc3)S(=O)(=O)c3c(C)cc(C)cc3C)cc12	-38%	?	13
CC1CCN(S(=O)(=O)c2ccc3c(c2)oc(=O)n3CC(=O)NC(C)c2ccccc2)CC1 (configuration not stated)	-34%	14µM*	31
